Screens deposited in PubChem BioAssay by National Center for Advancing Translational Sciences (NCATS).
Hits are enriched below; roughly 4.3% of the tested compounds scored in any of these assays.
uPA generation = qHTS for Inhibitors of Cell Surface uPA Generation | cell surface uPA generation assay, qHTS | Potency, µM (top dose mostly 38.3 µM), hits mostly inhibitors | 330,000 tested, 0.31% active | AID 540303, 2011; active means well fitted inhibition curve with a large enough effect; inconclusive means small, poorly fitted or top-dose-only effect; inactive means no such curve, though single readings can be large or run the other way; tested in mouse RAW 264.7 cells; further: nearly all actives have a fitted effect of over 55% in size
MCF10A rereplic = A quantitative high throughput screen for small molecules that induce DNA re-replication in MCF 10a normal breast cells | MCF 10A DNA re-replication, Hoechst nuclear intensity, 48 h | Potency, µM (titrated, usually from 46.1 µM), usual class: activators | 350,000 tested, 2.9% active; further: nearly all actives have a fitted effect of over 50% in size
Giardia kill = Small Molecules that selectively kill Giardia lamblia: qHTS; Giardia lamblia trophozoite viability; activity change, % at 7.66 µM, hits read low; 340,000 tested, 0.15% active; AID 540267, 2011; in the data active means activity change below about -80%; inconclusive means between about -30% and that limit;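 further: parasites exposed to compound for two days anaerobically before the ATP read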
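Giardia trophozoites, 100 cells per well, were exposed to compounds for 48 hrs at 37 deg C under anaerobic conditions; viability was then read as ATP content by bioluminescence after 15-30 min at room temperature.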
SW480 rerep = A quantitative high throughput screen for small molecules that induce DNA re-replication in SW480 colon adenocarcinoma cells; SW480 DNA re-replication, Hoechst DNA content imaging, 48 h; 340,000 tested, 1.8% active; Potency, µM (titrated, usually from 46.1 µM), most hits filed as activators; further: nearly all actives have a fitted effect of over 55% in size
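Image-based read-out: total Hoechst fluorescence of nuclei (405 nm excitation, 500-530 nm emission), with hits raising the fraction of high-intensity nuclei. SW480 colon cells incubated 48 hr with compounds at 37 C.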
Of the large screens only hits and unclear results are named; the others gave an inactive call. Unless noted, the call rests on the fitted dose curve; in most records, active means well fitted activation curve with a large enough effect; inconclusive means small, poorly fitted or top-dose-only effect; inactive means no such curve, though single readings can be large or run the other way.

COCC(=O)Nc1cc(Sc2ccccc2)ccc1N=C(NC(=O)OC)NC(=O)OC	MCF10A rereplic 7.5µM, SW480 rerep 17µM (no result: uPA generation, Giardia kill)
Cc1cc(=O)[nH]c(SCC(=O)Nc2nc3ccccc3s2)n1	MCF10A rereplic 0.58µM, Giardia kill inconclusive, SW480 rerep inconclusive
CCOC(=O)C1=CN(CC2CCCO2)C=C(C(=O)OCC)C1c1ccccc1C(F)(F)F (configuration not stated)	MCF10A rereplic 13µM, SW480 rerep 15µM
O=C(Nc1cccc2ncccc12)c1ccc(OCc2ccccc2)cc1	MCF10A rereplic 1.46µM
Cc1cnc(C(=O)OCC(=O)N2CCC(C)CC2)cn1	none
O=C(NCc1ccccc1)c1cc2ccc(O)cc2oc1=O	MCF10A rereplic 16µM, SW480 rerep 7.3µM
CC(C)Oc1ccc(S(=O)(=O)N2CCOCC2)cc1NC(=O)c1cc([N+](=O)[O-])ccc1N1CCOCC1	SW480 rerep inconclusive
CC(C)c1ccc(S(=O)(=O)N2CCC(C(=O)N3CCN(c4cccc(Cl)c4)CC3)CC2)cc1	uPA generation inconclusive, MCF10A rereplic inconclusive
OCC1OC(n2cnc3c(=S)nc[nH]c32)C(O)C1O (configuration not stated)	MCF10A rereplic inconclusive (no result: uPA generation)
CCCCN1C(=O)C(O)(CC(=O)c2c(C)n[nH]c2C)c2cc(Br)ccc21 (configuration not stated)	none
Cc1ccc(N=C2C(=O)Nc3ccccc32)c(C)c1	none
Cc1ccccc1C(=O)N1CCN(c2ccc(NC(=O)c3cccnc3)cc2)CC1	none
CCOC(=O)C1(Cc2ccc(OC)cc2)CCN(C(=O)c2ccoc2C)CC1	MCF10A rereplic inconclusive
CC(=O)Nc1ccc(NC(=O)C(=O)c2cn(CC(=O)N3CCCC3)c3ccccc23)cc1	none
COC(=O)CC(c1ccc(F)cc1)n1c(C)ccc1C (configuration not stated)	MCF10A rereplic 23µM
Cc1ccc(C2=NCCn3c2c2ccc([N+](=O)[O-])cc2[n+]3[O-])cc1	uPA generation 0.71µM, Giardia kill inconclusive, SW480 rerep inconclusive
Cc1ccc(CN=c2c([N+](=O)[O-])nn(-c3ccc(Cl)cc3)n2O)cc1	Giardia kill inconclusive
C/C(=N\NC(=O)c1ccccc1)c1ccc(NC(=O)c2cccs2)cc1	SW480 rerep 1.5µM
O=C(c1ccc(CSc2nc3ccncc3[nH]2)cc1)N1CCCCCC1	Giardia kill inconclusive
S=C(NCc1ccccn1)NN=Cc1ccccn1	none
Cc1ccc(SC2=C(N(C)C)C(=O)c3ccccc3C2=O)cc1	MCF10A rereplic 12µM, SW480 rerep inconclusive
O=C(c1cc2nc(-c3ccccc3)cc(-c3ccccc3)n2n1)N1CCCC1	SW480 rerep inconclusive
Nc1ccc(O)c(-c2nc3ccccc3s2)c1	MCF10A rereplic inconclusive
CC1CCN(C(=O)CSc2nnc3ccc(-c4cccnc4)nn23)CC1	none
CC1CCCC(C)N1C(=O)COC(=O)c1cccnc1Cl (configuration not stated)	none
COCCCn1c(SCCc2ccccc2)nc2cc(OC)c(OC)cc2c1=N	uPA generation inconclusive, MCF10A rereplic 7.3µM
OC(CNCc1cccc(Cl)c1)c1ccccc1 (configuration not stated)	SW480 rerep inconclusive
C=CCNc1nc(Nc2ccc([N+](=O)[O-])cc2)nc(N2CCCC2)n1	none
CCCn1c(/N=C/c2c[nH]c3ccccc23)nc2ccccc21	none
Nc1nonc1C(=O)NCCNC(=O)c1ccc(Cl)c(Cl)c1	none
CC(C)Cc1nc(N2CCN(C(=O)c3ccco3)CC2)c(C#N)c2c1CCCC2	MCF10A rereplic 23µM
COc1ccc2cc(-c3cc(C(=O)O)c4ccccc4n3)ccc2c1	Giardia kill -105
CC12CC(c3ccccc3O1)N(C(=O)c1ccco1)C(=S)N2c1ccc(F)cc1 (configuration not stated)	MCF10A rereplic 12µM
O=C1OCCN1C(=O)[C@H]1[C@H](c2ccc(Cl)cc2)C(c2ccc(F)cc2)=NN1c1ccc(Br)cc1	MCF10A rereplic inconclusive, SW480 rerep 21µM
Cc1ccc(Nc2nc(Cl)c(C=O)s2)cc1Cl	MCF10A rereplic 18.4µM, SW480 rerep inconclusive
Cc1ccc(OCC(=O)Oc2cccc(C)c2)cc1	none
CCN1C=C(C(=O)OC)C(c2cccc(OC)c2OC)C(C(=O)OC)=C1	MCF10A rereplic inconclusive, SW480 rerep 16µM
O=C(Nc1ccc(Cl)c(Cl)c1)c1ccc(Cn2cc(Cl)cn2)cc1	uPA generation inconclusive, MCF10A rereplic inconclusive
Cc1nn2cc(-c3ccc(-c4ccccc4)cc3)nc2s1	none
O=C(O)/C=C/C(=O)c1c(-c2ccccc2)[nH]c2ccccc12	MCF10A rereplic 21µM, SW480 rerep inconclusive
Cc1ccccc1Oc1nc2c(C)cccn2c(=O)c1/C=C(\C#N)C(=O)NC1CCS(=O)(=O)C1 (configuration not stated)	MCF10A rereplic inconclusive
CCCN1C(=O)S/C(=C\c2ccc(N3CCOCC3)o2)C1=O	MCF10A rereplic 16µM, SW480 rerep 3.7µM
C[C@@]12C(=O)OC(=O)[C@]1(C)[C@H]1CC[C@@H]2O1	MCF10A rereplic inconclusive (no result: uPA generation, Giardia kill)
CCN1C(=O)/C(=C\C=C\c2ccccc2[N+](=O)[O-])SC1=S	MCF10A rereplic 4.11µM, SW480 rerep inconclusive
COc1ccccc1N(Cc1ccccc1)S(=O)(=O)c1cccc(C(=O)O)c1	Giardia kill inconclusive
COc1ccc(-c2c(-c3ccc(OC)nc3)c3ccccc3n2C)cc1	uPA generation inconclusive, MCF10A rereplic 5.2µM, SW480 rerep inconclusive
COc1cc(/C=N/Nc2nncn2N)ccc1OCc1c(C)no[n+]1[O-]	uPA generation 11µM, MCF10A rereplic 18µM
CCCN(Cc1nnc(-c2ccccc2Cl)o1)C(=O)COc1ccc(Cl)cc1	none
COc1cccc(-n2nc(C(N)=O)c(O)cc2=O)c1	none
O=C(Cc1ccc(NC(=O)C2CCCN(C(=O)C3CCC3)C2)cc1)Nc1cccc(C(=O)N2CCCCC2)c1 (configuration not stated)	SW480 rerep inconclusive
COC(=O)/C=C\C(C#N)(C#N)N=Cc1ccc(OC)cc1	MCF10A rereplic 13µM, SW480 rerep 6.5µM
CC(=O)C1=C(O)C(=O)N(CC(=O)O)C1c1ccccc1Cl (configuration not stated)	none
N#CC1=C(N)NC(=S)C(C(N)=O)C1c1ccc(Cl)cc1Cl (configuration not stated)	MCF10A rereplic 15µM, SW480 rerep 16µM
